Compounds without any hit were thinned out: in the full panel of roughly 83,000, 20% have a hit.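 Results are percent growth after 48 hours of single-concentration exposure. 100 means growth as in untreated cells, lower positive values show inhibition; negative values down to -100 show cell death.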 A number with no mark means an inactive call. Calls of active or inactive are those of the source. The calls were made as follows: active = growth percent below 10; inactive = the rest.

Consider eight molecules from PubChem BioAssay (NCI).

Some test systems named below: K-562 leukemia; MALME-3M melanoma; MDA-MB-231 breast; RXF 393 renal; SF-268 CNS; SF-295 CNS; SF-539 CNS; UACC-257 melanoma; M14 melanoma; HCT-15 colon; HT29 colon; SNB-75 CNS; SNB-19 CNS; U251 CNS; PC-3 prostate; SK-MEL-5 melanoma; UACC-62 melanoma; LOX IMVI melanoma; SK-MEL-28 melanoma; SK-MEL-2 melanoma.
Common to all, as to experiment: NCI-60 one-dose screen, 48 h (100 = growth as untreated, 0 = no growth, -100 = all killed)
What all share (details): 10 µM unless noted

For the molecule `COc1ccc(-c2nc3ccc(-c4nnc(SCC(=O)Nc5ccc(C(C)=O)cc5)o4)cc3[nH]2)cc1`, the growth in the experiment on K-562 leukemia is 85.6%; with MALME-3M melanoma, 87.8%; in the experiment with MDA-MB-231 breast it was 94.7%; in the experiment on RXF 393 renal it was 122%; with SF-268 CNS, 104%; in the experiment with SF-295 CNS, 97.5%. Also, the growth in the experiment on SF-539 CNS was 81.6%; in the experiment with UACC-257 melanoma, 124%; in the experiment on M14 melanoma it was 91.9%; in the experiment on HCT-15 colon, 100%; in the experiment on HT29 colon, 116%; in the experiment with SNB-75 CNS, 92.6%. Also, the growth in the experiment on SNB-19 CNS is 119%; with U251 CNS, 104%; in the experiment with PC-3 prostate, 104%; with SK-MEL-5 melanoma, 93.5%; in the experiment with UACC-62 melanoma, 96%; in the experiment on LOX IMVI melanoma, 108%. In addition, the growth with SK-MEL-28 melanoma is 112%; with SK-MEL-2 melanoma, 134%.
Consider `COc1cc(-c2nc3ccc(-c4nnc(SCC(=O)Nc5ccc(C(=O)/C=C/c6ccc(Cl)cc6)cc5)o4)cc3[nH]2)cc(OC)c1OC`, for which the growth was 83.8% with K-562 leukemia; 101% with MALME-3M melanoma; 91.6% in the experiment on MDA-MB-231 breast; 112% in the experiment with RXF 393 renal; 99.2% in the experiment on SF-268 CNS; 97.7% with SF-295 CNS. Also, the growth in the experiment with SF-539 CNS was 74.7%; in the experiment on UACC-257 melanoma it was 112%; in the experiment with M14 melanoma, 105%; in the experiment on HCT-15 colon, 86.9%; in the experiment on HT29 colon it was 102%; with SNB-75 CNS, 85.3%. For the same molecule, the growth is 93.4% with SNB-19 CNS; 77.6% in the experiment with U251 CNS; 95.1% in the experiment on PC-3 prostate; 91.4% with SK-MEL-5 melanoma; 84% in the experiment with UACC-62 melanoma; -31.6% (active) in the experiment on LOX IMVI melanoma. Also, in the experiment on SK-MEL-28 melanoma, the growth was 102%.
For the molecule `CN(C)CCCNc1c2ccc(Cl)cc2nc2c1oc1ccccc12`, the growth in the experiment with K-562 leukemia was 3.28% (active); in the experiment on MALME-3M melanoma, 14.6%; in the experiment on MDA-MB-231 breast, -17.5% (active); with RXF 393 renal, -68.1% (active); in the experiment with SF-268 CNS, 23%; in the experiment on SF-295 CNS, -25.1% (active). Besides, the growth is -68.7% (active) with SF-539 CNS; 32% in the experiment on UACC-257 melanoma; 15.5% in the experiment on M14 melanoma; -20.6% (active) in the experiment with HCT-15 colon; -22.2% (active) in the experiment with HT29 colon; 29.9% with SNB-75 CNS. Besides, the growth in the experiment on SNB-19 CNS was 16.5%; in the experiment with U251 CNS it was 18.8%; with PC-3 prostate, 13.7%; in the experiment with SK-MEL-5 melanoma it was -98.1% (active); in the experiment on UACC-62 melanoma it was 13.4%; in the experiment on LOX IMVI melanoma, -83.4% (active). The growth with SK-MEL-28 melanoma is 16.4%.
On to `COc1cc2nc(-c3ccc(Cl)cc3)cc(OCCCNCC3CCCO3)c2cc1OC` (configuration not stated), for which the growth in the experiment on K-562 leukemia was 16.7%; in the experiment on MALME-3M melanoma, 12.3%; with MDA-MB-231 breast, 33.8%; in the experiment on RXF 393 renal it was 31.3%; in the experiment on SF-268 CNS, 77.9%; in the experiment on SF-295 CNS, 34.5%. In addition, the growth in the experiment with SF-539 CNS is 56.4%; in the experiment with UACC-257 melanoma, -33.9% (active); in the experiment with M14 melanoma it was -71.5% (active); in the experiment on HCT-15 colon, 23.9%; in the experiment on HT29 colon, 16.1%; in the experiment on SNB-75 CNS, 60.4%. Further, the growth is 82.5% with SNB-19 CNS; 61.4% with U251 CNS; 52.2% in the experiment on PC-3 prostate; 50.1% with SK-MEL-5 melanoma; -56.2% (active) in the experiment on UACC-62 melanoma; -47.8% (active) with LOX IMVI melanoma. Besides, the growth in the experiment on SK-MEL-28 melanoma is 8.95% (active); in the experiment with SK-MEL-2 melanoma it was 124%.
In the case of `CCOC(=O)c1c(Nc2ccccc2)nn2c(N)c(C#N)c(-c3ccc(Cl)cc3)nc12`, the growth in the experiment on K-562 leukemia is 69.1%; in the experiment with MALME-3M melanoma, 85%; in the experiment with MDA-MB-231 breast, 69.9%; in the experiment with RXF 393 renal it was 64.6%; in the experiment with SF-268 CNS, 61.1%; in the experiment with SF-295 CNS, 26.8%. Besides, the growth in the experiment with SF-539 CNS was 64.3%; in the experiment with UACC-257 melanoma it was 95.8%; in the experiment with M14 melanoma, 81.2%; with HCT-15 colon it was 76%; with HT29 colon, 73.1%; in the experiment on SNB-75 CNS it was -11.2% (active). In addition, the growth is 89.8% in the experiment on SNB-19 CNS; 44.6% with U251 CNS; 40.9% in the experiment on PC-3 prostate; 94.8% in the experiment on SK-MEL-5 melanoma; 70% in the experiment on UACC-62 melanoma; 49.3% in the experiment with LOX IMVI melanoma. In addition, the growth in the experiment on SK-MEL-28 melanoma is 78.5%.
Turning to `Fc1ccc(-c2cc3nc(C(Cl)Cl)nc(-c4ccccc4)n3n2)cc1`, the growth in the experiment on K-562 leukemia is 19.2%; with MALME-3M melanoma, 47.2%; in the experiment on MDA-MB-231 breast, -10.2% (active); in the experiment on RXF 393 renal, -62.9% (active); in the experiment with SF-268 CNS, 10.2%; in the experiment on SF-295 CNS it was 2.73% (active). For the same molecule, the growth with SF-539 CNS is -10.6% (active); with UACC-257 melanoma, -2.11% (active); in the experiment on M14 melanoma it was 26.9%; with HCT-15 colon it was 7.35% (active); in the experiment on HT29 colon it was -41.4% (active); with SNB-75 CNS, -30% (active). In addition, the growth was -6.52% (active) with SNB-19 CNS; -58.2% (active) in the experiment with U251 CNS; -24.5% (active) in the experiment with PC-3 prostate; 75.2% in the experiment with SK-MEL-5 melanoma; 36.2% in the experiment on UACC-62 melanoma; 86.9% with LOX IMVI melanoma. The growth with SK-MEL-28 melanoma is -7.7% (active); in the experiment with SK-MEL-2 melanoma, 53.5%.
For `Cn1cc(-c2cc(N)n3nc(-c4cn(C)c5ccc(Br)cc45)cc3n2)c2cc(Br)ccc21`, the growth was 5.07% (active) in the experiment on K-562 leukemia; 102% with MALME-3M melanoma; 63.3% with MDA-MB-231 breast; 147% in the experiment on RXF 393 renal; 82.5% in the experiment with SF-268 CNS; 105% with SF-295 CNS. Further, the growth in the experiment with SF-539 CNS is 85.2%; with UACC-257 melanoma, 109%; with M14 melanoma, 65.5%; with HCT-15 colon, 41.7%; with HT29 colon, 4.96% (active); with SNB-75 CNS, 82.2%. Moreover, the growth with SNB-19 CNS is 104%; with U251 CNS it was -37.9% (active); in the experiment on PC-3 prostate, 71.9%; in the experiment on SK-MEL-5 melanoma, 108%; with UACC-62 melanoma, 92.1%; in the experiment on LOX IMVI melanoma, 6.31% (active). Further, the growth was 97.2% with SK-MEL-28 melanoma and 120% in the experiment on SK-MEL-2 melanoma.
Turning to `CNC(=O)c1cc(-c2ccc(NC(=O)Nc3ccc(N4CCOCC4)c(C(F)(F)F)c3)cc2)nc2cccnc12`, the growth with K-562 leukemia is 34.3%; with MALME-3M melanoma it was 60.7%; in the experiment on MDA-MB-231 breast, 63.9%; with RXF 393 renal, -15.9% (active); in the experiment with SF-268 CNS, 80.2%; in the experiment with SF-295 CNS, 9.49% (active). The growth in the experiment with SF-539 CNS was 30.1%; in the experiment with UACC-257 melanoma, 89.2%; with M14 melanoma, 77.2%; in the experiment with HCT-15 colon, 33.5%; in the experiment on HT29 colon it was 54.9%; in the experiment with SNB-75 CNS, 67.6%. Moreover, the growth in the experiment on SNB-19 CNS is 58.8%; in the experiment with U251 CNS it was 43.7%; with PC-3 prostate it was 52.1%; with SK-MEL-5 melanoma it was 67.2%; with UACC-62 melanoma, 64.3%; with LOX IMVI melanoma, 31.1%. For the same molecule, the results for the growth in the experiment with SK-MEL-28 melanoma and with SK-MEL-2 melanoma were 64.5% and 67.8%, respectively.
